Shown are actives, neighbours in structure and some others; about 0.49% of the full set was active somewhere.
USP1-UAF1 inh: inhibitors of human USP1/UAF1 deubiquitinase | O94782 | recombinant USP1/UAF1, Ub-Rhodamine cleavage fluorescence | 0.23% of 390,000 active | Potency, µM (top dose mostly 57.1 µM), without a hit: top-dose activity change, negative = inhibition, hits mostly inhibitors; further: on the % scale 0 is the no-effect control and ±100 the full control effect; nearly all actives have a fitted effect of over 60% in size
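Step one: compound is pinned into 1nM USP1/UAF1 in HEPES pH 7.8 buffer with TCEP. Step two: 15 min room-temperature incubation. Step three: Ub-Rho (150nM final) starts cleavage, tracked by fluorescence over six one-minute reads.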
EPAC2 antagonist: antagonists of human EPAC2; EPAC2 GEF exchange of Rap1B-BODIPY-GDP, fluorescence; 0.18% of 360,000 active; Q8WZA2; Potency, µM (top dose mostly 114 µM), inactives show top-dose activity, negative = inhibition, hits mostly inhibitors; AID 720708; further: on the % scale 0 is the no-effect control and ±100 the full control effect; nearly all actives have a fitted effect of over 45% in size
Target sequence (Q8WZA2 whole entry, looked up): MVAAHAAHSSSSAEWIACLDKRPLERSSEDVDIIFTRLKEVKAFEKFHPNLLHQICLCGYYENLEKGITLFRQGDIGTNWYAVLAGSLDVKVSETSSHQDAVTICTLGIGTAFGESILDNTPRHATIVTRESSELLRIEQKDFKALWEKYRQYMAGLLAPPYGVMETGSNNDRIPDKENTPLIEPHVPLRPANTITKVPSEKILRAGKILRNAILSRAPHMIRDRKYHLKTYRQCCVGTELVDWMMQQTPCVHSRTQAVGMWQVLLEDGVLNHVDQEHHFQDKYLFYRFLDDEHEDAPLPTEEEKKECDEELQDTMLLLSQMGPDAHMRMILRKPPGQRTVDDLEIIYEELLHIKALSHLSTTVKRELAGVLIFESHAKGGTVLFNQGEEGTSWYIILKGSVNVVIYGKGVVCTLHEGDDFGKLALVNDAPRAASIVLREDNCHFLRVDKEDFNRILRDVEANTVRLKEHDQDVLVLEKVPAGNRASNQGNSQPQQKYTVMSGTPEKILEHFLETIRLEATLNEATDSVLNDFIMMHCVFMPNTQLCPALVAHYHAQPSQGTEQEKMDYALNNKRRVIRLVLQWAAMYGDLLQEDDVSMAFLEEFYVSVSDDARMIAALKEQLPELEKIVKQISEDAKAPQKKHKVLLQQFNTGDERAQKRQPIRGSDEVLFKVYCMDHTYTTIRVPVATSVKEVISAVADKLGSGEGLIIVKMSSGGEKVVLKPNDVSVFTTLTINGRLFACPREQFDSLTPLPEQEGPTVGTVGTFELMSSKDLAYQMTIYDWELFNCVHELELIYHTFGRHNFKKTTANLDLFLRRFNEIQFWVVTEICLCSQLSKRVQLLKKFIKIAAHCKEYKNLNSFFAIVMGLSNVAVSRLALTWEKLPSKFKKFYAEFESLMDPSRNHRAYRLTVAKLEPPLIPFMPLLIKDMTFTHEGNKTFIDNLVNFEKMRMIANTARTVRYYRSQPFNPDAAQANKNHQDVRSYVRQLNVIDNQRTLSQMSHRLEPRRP
EPAC1 antagonist: blocks human EPAC1 exchange factor; O95398; EPAC1 GEF assay, Rap1b-BODIPY-GDP exchange fluorescence; Potency, µM (series often up to 115 µM), for the others: top-dose activity change, negative = inhibition, actives largely listed as inhibitors; 0.14% of 360,000 active;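 further: plate controls were vehicle for no effect and positive control for full effect; nearly all actives have a fitted effect of over 50% in size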
EPAC1 agonist: activates human EPAC1 exchange factor; O95398; EPAC1 agonist qHTS, biochemical assay; response scale: 100% = response to 6.5 mM cAMP; Potency, µM (series often up to 154 µM), for inactives: at the highest dose activation, hits mostly activators; 0.073% of 360,000 active; AID 720707; further: nearly all actives have a fitted effect of over 60% in size
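Multi-concentration qHTS readout: loss of Rap1B-bound BODIPY-GDP fluorescence driven by 100 nM EPAC1 with excess GDP (50 uM), monitored kinetically at room temperature; agonist response expressed relative to 6.5 mM cAMP.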
EPAC2 agonist: activates human EPAC2 exchange factor; Q8WZA2; EPAC2 activation, biochemical qHTS; response scale: 100% = 6.5 mM cAMP response; Potency, µM (top dose mostly 154 µM), for inactives: top-dose activation, usual class: activators; 0.079% of 360,000 active; further: nearly all actives have a fitted effect of over 50% in size
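In this primary screen, activation is scored as increased exchange of BODIPY-GDP from Rap1B by 100 nM EPAC2, with 50 uM GDP as competitor. Signal is normalized to the 6.5 mM cAMP agonist control.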
Numbers without * were called inactive; ? = inconclusive; . = no result shown. The call rests on the fitted dose curve; in most records, active means well fitted curve in the direction sought with a large enough effect; inconclusive means small, poorly fitted or top-dose-only effect, or another doubt; inactive means no such curve, though single readings can be large; an effect the other way counts as inactive or inconclusive. Potency means the concentration at half of the fitted maximal effect.

SMILES	USP1-UAF1 inh	EPAC2 antagonist	EPAC1 antagonist	EPAC1 agonist	EPAC2 agonist
O=C(NCC(c1cccnc1)N1CCN(Cc2ccccc2)CC1)C(=O)Nc1ccc(F)cc1 (stereo not given)	-8%	.	.	.	.
Cc1cc(C)c(Nc2cc(S(=O)(=O)O)c(N)c3c2C(=O)c2ccccc2C3=O)c(C)c1	?	?	50µM*	-21%	-4%
CC(C)(C)c1ccc(C(=O)N2CC(=O)Nc3ccc(F)cc3C2c2ccc(F)cc2)cc1 (stereo not given)	-12%	.	.	.	.
COc1ccc(/C(O)=C/C(=O)C(=O)NNC(=O)c2ccccc2)cc1	-21%	8%	0%	2%	2%
Cc1cc(C)c(S(=O)(=O)Nc2cc(SCC(=O)O)c(O)c3ccccc23)cc1C	?	-5%	?	29%	-3%
CCCN1C(=O)c2[nH]nc(-c3cccc(OC)c3)c2C1c1ccccn1 (stereo not given)	-1%	.	.	.	.
O=C1C2C3C=CC(C3)C2C(=O)N1Cc1ccccc1 (stereo not given)	-14%	9%	2%	-1%	-7%
O=c1[nH]c2ccccc2nc1/C=C(\O)c1cccs1	16µM*	26%	16%	100µM*	?
COc1ccc(-c2noc(CSc3nnc(Cc4ccccc4)n3-c3ccc(F)cc3)n2)cc1	-30%	.	.	.	.
Cc1ccc(NC(=O)COC(=O)Cn2c(C)csc2=O)c([N+](=O)[O-])c1	-21%	12%	-3%	100µM*	7%
CC1OC(CC(=O)O)CC2=C1C(=O)c1c(O)cccc1C2=O (stereo not given)	11µM*	?	?	-13%	9%
CC1CCN(c2ccc3c(c2)S(=O)(=O)c2cccc(C(=O)NC[C@@H]4CCCO4)c2C3=O)CC1	?	5%	-24%	7%	112µM*
CCc1ccc(CNc2ccc(O)cc2)cc1	28µM*	15%	8.9µM*	0%	9%
Cc1noc(C)c1S(=O)(=O)N1CCCC(C(=O)Nc2ccc(C(C)C)cc2)C1 (stereo not given)	-26%	.	.	.	.
CC(=O)c1ccc(Oc2ncnc3c2oc2ccccc23)cc1	6%	.	.	.	.
COc1cc(/C=C2\SC(=S)N(CC(=O)O)C2=O)ccc1OS(=O)(=O)c1ccc(C)cc1	-16%	?	89µM*	-11%	-12%
CCOC(=O)/C(=C/c1ccc(N2CCC(c3ccccc3)=N2)cc1)C(C)=O	4.5µM*	202%	-7%	?	100µM*
Cc1ccnc(N/C=C(\C#N)c2nc(-c3cccc(Br)c3)cs2)c1	22µM*	21%	36%	?	21%
NS(=O)(=O)c1ccc(N=Nc2c[nH]c(=O)c(O)c2)cc1	28µM*	-28%	?	0%	-11%
COc1cccc(Cn2c(C)c(CNCc3ccccc3Cl)c(C(=O)O)c2C)c1	-5%	.	.	.	.
N=C1/C(=C\c2coc3ccccc3c2=O)C(=O)N=C2SC=CN12	28µM*	157%	60%	89µM*	112µM*
Cn1c(SCC(=O)Nc2cccc(C(=O)O)c2)nnc1-c1cc2cc(Br)ccc2o1	-1%	-8%	35µM*	63µM*	3%
O=C1c2[nH]nc(-c3ccccc3O)c2C(c2cccc(Br)c2)N1Cc1ccncc1 (stereo not given)	1%	.	.	.	.
COc1ccccc1Oc1ccnc2cc(Cl)ccc12	-11%	40µM*	-17%	-1%	6%
CCOC(=O)c1ccc(NS(=O)(=O)c2cn(C)c(C)n2)cc1	-10%	.	.	.	.
COc1cccc(C(=O)/C=C/c2ccc(OCC#N)c(OC)c2)c1	-21%	-3%	22µM*	1%	13%
CCc1ccc(O)c(N=Cc2ccccc2O)c1	-23%	3%	7%	1%	1%

From PubChem
